Experimental data reported in PubChem BioAssay (NCATS).
Where “and” joins values, the source holds several entries; their conditions need not be identical. Identical values can stand only once. Inconclusive results are not listed. Calls of active or inactive are those of the source. The call rests on the fitted dose curve; in most records, active means well fitted inhibition curve with a large enough effect; inconclusive means small, poorly fitted or top-dose-only effect; inactive means flat fitted curve, though single readings scatter.

Key:
CRL-7250 = normal cell line; test: Cytotoxic Profiling of Annotated Libraries Using Quantitative High-Throughput Screening (AID 1296008); settings: Five cell lines viability, CellTiter-Glo ATP luminescence, 48-72 h; max response: hits give low values; on max response: on the % scale 0 is the no-effect control and ±100 the full control effect
Procedure, shortened: (§1)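 Compounds were pin-transferred onto cells and incubated 48 or 72 hr at 37 degree Celsius, 95% humidity. CellTiter-Glo was added, plates sat 10 min at room temperature, then ATP-coupled luminescence was imaged as the viability read-out.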

HEK293 = test: as above; settings: Five cell lines viability, CellTiter-Glo ATP luminescence, 48-72 h; max response: hits give low values
Procedure, shortened: as §1

HaCat [1] = test: as above; settings: Five cell lines viability, CellTiter-Glo ATP luminescence, 48-72 h; max response: hits give low values
Procedure, shortened: as §1

KB-3-1 = test: as above; settings: Five cell lines viability, CellTiter-Glo ATP luminescence, 48-72 h; max response: hits give low values
Procedure, shortened: as §1

NIH3T3 = test: as above; settings: Five cell lines viability, CellTiter-Glo ATP luminescence, 48-72 h; max response: hits give low values
Procedure, shortened: as §1

MCC-13 = test: qHTS assay to identify novel small-molecules to repurpose for Merkel cell carcinoma treatment (AID 1296009); settings: MCC and control cell lines, CellTiter-Glo viability, 72 h; series mostly up to 46 µM
Procedure, shortened: (§2)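 Viability readout: ATP luminescence (CellTiter-Glo) after 72 hr drug exposure at 37 degree celsius. Dose-response format was 8 points for NPC and 11 points for MIPE; data normalized to in-plate controls.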

MCC-26 = test: as above; settings: MCC and control cell lines, CellTiter-Glo viability, 72 h; series mostly up to 46 µM
Procedure, shortened: as §2

HEK293T = test: as above; settings: MCC and control cell lines, CellTiter-Glo viability, 72 h; at 44.8 µM (top of the series)
Procedure, shortened: as §2

P94_40 = test: qHTS profiling for inhibitors of Plasmodium falciparum proliferation (AID 504749);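 further: 0% = DMSO vehicle and full inhibition = artemisinin control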; settings: P. falciparum in erythrocytes, SYBR Green DNA, 72 h; series mostly up to 28.7 µM
Procedure, shortened: (§3)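 Quantitative HTS: compounds pinned into medium, infected erythrocytes added (0.3% parasitemia, 2.5% hematocrit), 72 h culture at 37 C under 5% CO2. Saponin/Triton lysis with SYBR Green I, overnight RT, then fluorescence read.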

PC49 = test: as above; settings: P. falciparum in erythrocytes, SYBR Green DNA, 72 h; series mostly up to 28.7 µM
Procedure, shortened: as §3

SC27B = test: as above; settings: P. falciparum in erythrocytes, SYBR Green DNA, 72 h; series mostly up to 28.7 µM
Procedure, shortened: as §3

TAB109 = test: as above; settings: P. falciparum in erythrocytes, SYBR Green DNA, 72 h; series mostly up to 28.7 µM
Procedure, shortened: as §3

TAB113 = test: as above; settings: P. falciparum in erythrocytes, SYBR Green DNA, 72 h; series mostly up to 28.7 µM
Procedure, shortened: as §3

W2 = test: as above; settings: P. falciparum in erythrocytes, SYBR Green DNA, 72 h; series mostly up to 28.7 µM
Procedure, shortened: as §3

HACAT [2] = test: qHTS assay to identify novel small-molecules to repurpose for Merkel cell carcinoma treatment (AID 1296009); settings: MCC and control cell lines, CellTiter-Glo viability, 72 h; at 44.8 µM (top of the series) unless noted
Procedure, shortened: as §2
Further: nearly all actives have a fitted effect of over 60% in size.

COc1cccc(-c2cc(=O)c3ccccc3o2)c1N
inactive: max response (CRL-7250) -6.48% | max response (HEK293) -10.3% | max response (HaCat [1]) -7.74% | max response (KB-3-1) -0.147% | outcome (NIH3T3) | Potency (MCC-13) | Potency (MCC-26)

O=c1cc(-c2cccc3c2Sc2ccccc2S3)oc(N2CCOCC2)c1
inactive: outcome (CRL-7250) | outcome (HEK293) | max response (HaCat [1]) -21.6% | outcome (KB-3-1) | outcome (NIH3T3) | outcome (HEK293T) | Potency (MCC-13) | Potency (MCC-26)

Nc1ncnc2c1ncn2[C@@H]1O[C@H](CO)C[C@@H]1O
inactive: max response (CRL-7250) -11.4% | max response (HEK293) -3.58% | max response (HaCat [1]) -0.663% | outcome (KB-3-1) | max response (NIH3T3) -2.75% | Potency (MCC-13) | Potency (MCC-26)

O=C1Nc2ccc(Cl)cc2C(C#CC2CC2)(C(F)(F)F)O1 (stereo not given)
inactive: Potency (P94_40) | outcome (PC49) | Potency (SC27B) | outcome (TAB109) | Potency (TAB113) | Potency (W2) | max response (CRL-7250) -18.6% | max response (HEK293) -29.6% | outcome (HaCat [1]) | max response (KB-3-1) -17.5% | max response (NIH3T3) -6.53% | outcome (HACAT [2]) | Potency (MCC-13) | Potency (MCC-26)

Nc1ncnc2ccccc12
inactive: outcome (CRL-7250) | outcome (HEK293) | max response (HaCat [1]) -14.1% | outcome (KB-3-1) | max response (NIH3T3) -0.365% | outcome (HEK293T) | Potency (MCC-13) | Potency (MCC-26)

CC1(C)CCC(CN2CCN(c3ccc(C(=O)NS(=O)(=O)c4ccc(NCC5CCOCC5)c([N+](=O)[O-])c4)c(Oc4cnc5[nH]ccc5c4)c3)CC2)=C(c2ccc(Cl)cc2)C1
inactive: max response (CRL-7250) -2.21% and -9.69% | max response (HEK293) -5.37% and -6.15% | max response (HaCat [1]) -24.1% and -27.2% | max response (KB-3-1) 0.966% | max response (NIH3T3) -21% and 4.74% | Potency (MCC-13) | Potency (MCC-26)

NC1=N[C@@]2(c3cc(NC(=O)c4ccc(F)cn4)ccc3F)COC[C@@H]2CS1
inactive: outcome (CRL-7250) | max response (HEK293) -6.98% | max response (HaCat [1]) -6.87% | max response (KB-3-1) 8.68% | max response (NIH3T3) 4.73% | Potency (MCC-13) | Potency (MCC-26)

COC(=O)C1=CO[C@@H](O)[C@@H]2C(CO)=CC[C@@H]12
inactive: max response (CRL-7250) 0.508% | max response (HEK293) 4.92% | max response (HaCat [1]) 3.95% | max response (KB-3-1) -1.15% | outcome (NIH3T3) | Potency (MCC-13) | Potency (MCC-26)

O=C(OCC#CCSc1nnc(-c2cccc3ccccc23)o1)c1cc2ccccc2s1
inactive: max response (CRL-7250) 3.01% | outcome (HEK293) | max response (HaCat [1]) -10.9% | max response (KB-3-1) -5.32% | outcome (NIH3T3) | outcome (HEK293T) | Potency (MCC-13) | Potency (MCC-26)

CCOC(CN1C(=O)[C@](CC(=O)Nc2ccc(C)cc2)(NC(=O)Nc2ccc(C)cc2)c2ccccc21)OCC
inactive: max response (CRL-7250) 2.73% | max response (HEK293) -3.95% | max response (HaCat [1]) -19.2% | max response (KB-3-1) -11% | max response (NIH3T3) -3.18% | Potency (MCC-13) | Potency (MCC-26)
